KKLEB cytotox = cytotoxicity in KKLEB CF airway cells, primary screen, cytotoxicity control for CF NF-kB inhibitor project, cell-based, uHTS, fluorescence assay plates; AID 602141, 2011; activity change (cytotoxicity), % at 5 µM; hit rate 0.36% among 360,000; KKLEB CF airway cells viability, ATPlite luminescence, overnight; hits give low values; cells stimulated with P. aeruginosa culture filtrate;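 active = corrected activity change at or below -50% at 5 µM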
HIF-2a inh = HIF-2a reporter inhibitors, primary screen, luminescence, 786-0 RCC cells. hit rate 0.72% among 360,000. 786-0 RCC cells HIF-2a reporter, luciferase luminescence, overnight. inhibition, % at 18.8 µM;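 active = inhibition of the luminescence signal of 40% or more relative to plate controls, in a single-dose primary screen at 18.75 µM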
EWS-Fli inh = EWS/Fli-driven NR0B1 reporter inhibitors, primary screen, A673 cells, NR0B1 luciferase, luminescence, MLPCN library; viability-normalised; inhibition, % at 12.6 µM; hit rate 0.67% among 350,000;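 active = mean inhibition of at least 50% after viability correction, with every replicate also passing that limit; inconclusive = mean reaches 50% but only one of two replicates passes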;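 also: firefly luciferase signal divided by Alamar Blue viability fluorescence both relative to DMSO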
CF NFkB block = inhibitors of PAF-induced NF-kB signaling, primary screen, cell-based, GFP fluorescence, uHTS | KKLEB NF-kB-GFP reporter, GFP fluorescence overnight | inhibition, % at 5 µM | hit rate 0.86% among 360,000;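 active = at least 50% inhibition at 5 µM, scaled per plate between neutral and stimulator controls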;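 also: PAF is a Pseudomonas aeruginosa culture filtrate used as stimulus; plate controls were PAF-stimulated DMSO wells for no effect and unstimulated DMSO wells for full effect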
PAX8 reporter = inhibitors of PAX8-driven TPO luciferase reporter, primary screen, RMG-I cells, single concentration; inhibition, % at 12.6 µM; hit rate 1.2% among 360,000; SteadyGlo, 24 h;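 active = mean replicate inhibition at least 60% with every replicate also reaching 60%; inconclusive = only one of the two criteria is met; inactive = mean below 60% and not all replicates reaching 60%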;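 also: luciferase light reporting Pax8 driven TPO promoter activity; plate controls were median of neutral control wells for no effect and mitoxantrone controls for full effect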
CF NFkB inh conf = inhibitors of PAF-induced NF-kB signaling, retest, confirmation, cell-based, GFP fluorescence, single concentration; shares compounds with CF NFkB block; KKLEB CF airway cells, overnight; inhibition, % at 5 µM; hit rate 64% among 1,300; AID 602472, 2012; in the data active = inhibition above about 40%;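 also: stimulus PAF is a Pseudomonas aeruginosa filtrate and not platelet activating factor; plate controls were DMSO wells with stimulus for no effect and unstimulated DMSO wells for full effect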
* hit, by the source's call; ? = inconclusive; . = no result shown. An excerpt weighted towards active compounds, which were near 2.1% of everything screened.

SMILES | KKLEB cytotox | HIF-2a inh | EWS-Fli inh | CF NFkB block | PAX8 reporter | CF NFkB inh conf
COc1ccc(N2C(=O)CC(Cc3ccccc3)C2=O)cc1 (stereo not given) | -5.5 | 2.3 | . | 5.2 | -13.9 | .
N#C[C@@H]1[C@@H](c2ccccc2C2=CCCCC2)[C@@H](CO)N1C(=O)NC1CCCCC1 | . | . | -12.0 | . | . | .
CN(Cc1ccccc1)c1ncnc(N)c1[N+](=O)[O-] | -8.8 | 11.3 | -6.5 | 66.8* | -19.1 | 60.9*
COC1(OC)C=CC(=O)C=C1NC(=O)c1ccccc1OC(C)=O | 5.8 | -1.9 | 55.2* | 66.1* | 68.8* | 68.8*
N#Cc1c(-c2ccc(Cl)cc2)n(O)c2ccccc12 | -34.4 | -91.6 | . | 52.4* | . | 76.5*
Cc1ccc(Sc2ncnc(N)c2[N+](=O)[O-])cc1 | 0.7 | -18.1 | . | 33.9 | 4.3 | .
C/C=C/c1cccc(-c2nc(C(=O)NCc3ccccn3)cc3c2[C@H](CCO)N([S@@](=O)C(C)(C)C)C3)c1 | . | . | 3.4 | . | -6.3 | .
CCCCn1c(N)c(-c2nc3ccccc3s2)c2c([N+](=O)[O-])nn(C)c(=O)c21 | -32.7 | -24.6 | . | 48.7 | . | .
Cc1ccc(S(=O)(=O)Nc2cccc3c2O[C@H](CN(C)S(=O)(=O)c2c(C)noc2C)[C@@H](C)CN([C@H](C)CO)C3=O)cc1 | . | . | . | . | -27.4 | .
O=C(C[C@@H]1CC[C@H]2[C@@H](COC[C@@H](O)CN2Cc2cccc(Cl)c2)O1)N1CCOCC1 | . | . | -8.2 | . | -3.7 | .
Nc1ncnc(Sc2ccccc2)c1[N+](=O)[O-] | -1.6 | 6.1 | -8.5 | 51.6* | -27.2 | 21.6
COc1ccc(Cl)cc1NC(=O)CN(C)C(=O)c1cc(-c2ccncc2)nc2ccccc12 | -36.5 | 6.3 | 10.4 | 60.6* | 37.6 | 10.0
CCCCOC(=O)/C=C\C(=O)NC(N)=O | -10.3 | 31.7 | -11.2 | 56.8* | 10.2 | -15.2
CCC1CCc2c(sc(NC(=O)c3cnccn3)c2C(N)=O)C1 (stereo not given) | -38.2 | -10.6 | -32.5 | 65.2* | -3.3 | 10.9
CC(C)C[C@@H]1NC(=O)[C@H](Cc2ccccc2)N(C)C(=O)[C@H](C)NC(=O)c2ccccc2NC(=O)[C@H](Cc2ccc(O)cc2)N(C)C1=O | -23.6 | -7.6 | 20.2 | 82.1* | . | 94.2*
C[C@@H]1CN([C@H](C)CO)S(=O)(=O)c2ccc(C#Cc3ccncc3)cc2O[C@@H]1CN(C)S(=O)(=O)c1ccccc1 | . | . | 13.9 | . | . | .
CC(C)CC#Cc1cnc2c(c1)C(=O)N([C@H](C)CO)C[C@@H](C)[C@@H](CN(C)C(=O)c1cnccn1)O2 | . | . | -1.5 | . | . | .
COc1cccc(C(=O)N2C[C@@H]3[C@H](c4ccccc42)[C@H](CO)N3C(=O)c2ccccc2)c1 | . | . | -7.1 | . | 19.3 | .
COc1ccccc1-c1ccc2n(c1=O)C[C@H]1[C@H](CO)[C@@H](C(=O)N(C)C)N(C(=O)c3cccnc3)[C@@H]21 | . | . | 1.8 | . | . | .
CCC(=O)Nc1ccc2c(c1)OC[C@H](C)N(C(=O)CC1CC1)C[C@H](C)[C@@H](OC)CN(C)C2=O | . | . | -3.1 | . | . | .
Nc1ncnc(Sc2ccc(Cl)cc2)c1[N+](=O)[O-] | -13.4 | -20.1 | 27.8 | 64.0* | 10.5 | 61.8*
O=C(/C=C/c1cccc([N+](=O)[O-])c1)NC(=S)Nc1ccc(CN2CCOCC2)cc1 | -33.9 | 13.5 | 11.6 | 67.4* | 5.1 | 54.9*
COCC(=O)N(C)C[C@@H]1Oc2cc(C3=CCCCC3)ccc2S(=O)(=O)N([C@@H](C)CO)C[C@H]1C | . | . | 11.0 | . | . | .
COc1ccc(-c2c([C@H]3[C@H]4C=CC[C@@H](C)[C@@H]4C(=O)N3Cc3ccccc3)ccc3ccccc23)cc1OC | -23.7 | 14.6 | 8.8 | 62.2* | 34.7 | 45.6*
C[C@H]1CN([C@@H](C)CO)C(=O)c2cccc(NC(=O)Nc3ccc(F)cc3)c2O[C@@H]1CN(C)Cc1ccc(C(=O)Nc2ccccc2N)cc1 | . | . | 2.3 | . | 20.6 | .
SMILES | KKLEB cytotox | HIF-2a inh | EWS-Fli inh | CF NFkB block | PAX8 reporter | CF NFkB inh conf
CCCC1O[C@@H]2C[C@H]3[C@@H]4CCC5=CC(=O)C=C[C@]5(C)[C@H]4[C@@H](O)C[C@]3(C)[C@]2(C(=O)CO)O1 (stereo not given in full) | 21.7 | 27.7 | 8.4 | 89.9* | 15.2 | 22.7
Cc1cccc(NC(=O)c2ccc([N+](=O)[O-])o2)n1 | -24.8 | -2.8 | . | 61.2* | 6.2 | 7.8
CCCN(C[C@H]1N[C@H](CO)[C@@H]1c1ccc(-c2cccnc2)cc1)C(C)=O | . | . | 4.2 | . | -9.5 | .
C[C@H](CO)N1C[C@H](C)[C@@H](CN(C)C(=O)Cc2ccccc2)OCCCC[C@H](C)Oc2ccc(NC(=O)c3ccncc3)cc2C1=O | . | . | 0.7 | . | 7.6 | .
O=S(=O)(c1ccc(Br)cc1)c1cnc2ccccc2n1 | -19.6 | 27.4 | 7.5 | 57.4* | 15.0 | 48.9*
C[C@@H]1CN([C@@H](C)CO)S(=O)(=O)c2ccc(C#Cc3ccncc3)cc2O[C@@H]1CN(C)C(=O)Nc1ccc2c(c1)OCO2 | . | . | -13.0 | . | -20.6 | .
CC(C)(C)[S@](=O)N1Cc2cc(C(=O)N3CCCCC3)nc(-c3cccc(-c4cccc(C#N)c4)c3)c2[C@@H]1CCO | . | . | 0.7 | . | -12.0 | .
C[C@H]1CN([C@@H](C)CO)C(=O)c2cc(NS(=O)(=O)c3ccc(Cl)cc3)ccc2O[C@@H]1CN(C)Cc1ccc(C(=O)Nc2ccccc2N)cc1 | . | . | 33.9 | . | . | .
COc1ccccc1N1CCN(C(=O)c2ccc3c(Cl)c4c(nc3c2)CCCC4)CC1 | -11.6 | -5.0 | . | 53.1* | . | -94.9
O=C(C[C@H]1CC[C@H]2[C@@H](COC[C@@H](O)CN2Cc2cccc(-c3ccncc3)c2)O1)N1CCOCC1 | . | . | 6.1 | . | 21.9 | .
O=C(NCC[C@@H]1CC[C@@H](NC(=O)C2CCC2)[C@@H](CO)O1)c1cnccn1 | . | . | -2.0 | . | -2.8 | .
O=C(Nc1ccc(OCC(=O)N2CCOCC2)cc1)c1cncc(Br)c1 | -16.0 | 3.0 | . | 57.2* | -52.0 | 48.1*
CN(C)c1ccc(C(C(=O)NC2CCCCC2)N(Cc2ccco2)C(=O)c2snc(C(N)=O)c2N)cc1 (stereo not given) | -44.3 | -13.5 | 19.9 | 87.7* | 52.1 | 79.3*
Cc1ccccc1NC(=S)NC(NC(=O)COc1ccccc1)C(Cl)(Cl)Cl (stereo not given) | 4.3 | 20.3 | . | 13.7 | 14.0 | .
O=C(Nc1cccc(Cl)c1)Nc1csc([N+](=O)[O-])c1 | -48.5 | -173.4 | 19.0 | 54.1* | 98.8* | 62.9*
O=[N+]([O-])c1ccc(O)c(C2CCCCC2)c1 | -19.0 | 10.5 | -0.6 | 63.7* | 4.4 | 93.3*
C[C@H]1CN([C@@H](C)CO)C(=O)Cc2cc(NC(=O)Cn3cnnn3)ccc2O[C@@H]1CN(C)Cc1ccc(C(=O)O)cc1 | . | . | 3.1 | . | . | .
COc1ccccc1C(=O)Nc1ccccc1SC(=O)c1ccccc1OC | 2.1 | -98.4 | 5.6 | 51.3* | -78.1 | 39.3
O=C(NC1CCC1)[C@H]1[C@H](CO)[C@H]2Cn3c(ccc(-c4ccncc4)c3=O)[C@H]2N1CCc1ccccc1 | . | . | 1.3 | . | 10.2 | .
Cc1cccc(NC(=O)c2cc(-c3ccc(C)s3)nc3ccccc23)n1 | -7.3 | -62.1 | -26.9 | 74.1* | 17.3 | 76.0*
Cc1cccn2c(=O)c3cc(S(=O)(=O)c4ccc(F)cc4)c(=N)n(Cc4ccco4)c3nc12 | 9.7 | 8.7 | 15.1 | 75.5* | -3.9 | 5.4
Cc1ccc([C@@H]2CC=C(C(=O)O)[C@H](c3ccc(C(C)(C)C)cc3)N2S(=O)(=O)c2ccc(C)cc2)cc1 | 0.5 | 3.5 | -4.7 | 50.7* | 21.7 | 21.9
Cn1cc([N+](=O)[O-])c(C(=O)Nc2sc3c(c2C#N)CCC3)n1 | -14.1 | -12.1 | . | 57.9* | -4.2 | -82.2

Assay outcomes as filed in PubChem BioAssay.
